In PubChem BioAssay (NCI) one finds growth data, which are given here for eight compounds.

SMILES strings stand for the structures. About 83,000 compounds went through this panel and 20% of them were active in at least one assay; those are over-represented in the sample as a whole.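 In brief: 96-well plates, 48 h treatment, single concentration, percent growth endpoint.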 A number with no mark means an inactive call. Active and inactive are the calls of the source. Rule for the calls: active = growth percent below 10; inactive = the rest.

Holding throughout (experiment): NCI-60 one-dose screen, 48 h (100 = growth as untreated, 0 = no growth, -100 = all killed)
Common to all, as to conditions: 10 µM unless noted

The subject of experiment [1] is SR leukemia.
The subject of experiment [2] is RPMI-8226 leukemia.
Experiment [3] deals with OVCAR-8 ovarian.
The subject of experiment [4] is OVCAR-5 ovarian.
Experiment [5] concerns OVCAR-4 ovarian.
Experiment [6] relates to SK-OV-3 ovarian.
Experiment [7] concerns IGROV1 ovarian.
In experiment [8] the test system is OVCAR-3 ovarian.
Experiment [9] relates to HS 578T breast.
For experiment [10], the system named is NCI/ADR-RES ovarian.
The test system of experiment [11] is T-47D breast.
Experiment [12] deals with BT-549 breast.
The subject of experiment [13] is MDA-MB-435 melanoma.
For experiment [14], the system named is SW-620 colon.
The subject of experiment [15] is MCF7 breast.
Experiment [16] has as its system HCT-116 colon.
Experiment [17] deals with HCC-2998 colon.
For experiment [18], the system named is KM12 colon.

Consider `Cc1cc(C)c2c(c1)N(C)c1ncnc(-n3c(C)nc4cc(C)ccc43)c1CC2C` (centres undefined), for which the growth in [1] is 11.3%; in [2], 35%; in experiment [3] it was 71.6%; in experiment [4], 91.2%; in experiment [5], 58.1%; in [6] it was 31.5%. The growth was 47.5% in [7]; 21.5% in experiment [8]; 40.9% in [9]; 7.15% (active) in experiment [10]; 48.9% in experiment [11]; 59.2% in [12]. Also, the growth in experiment [13] was 2.51% (active); in experiment [14], 19.6%; in experiment [15], 18.7%; in experiment [16], 17.4%; in experiment [17], 76.1%; in experiment [18] it was 38.7%.
With `N#CSc1c[nH]c2ccc(/C=C/C(=O)/C=C(O)/C=C/c3ccc4[nH]cc(SC#N)c4c3)cc12`, the growth in experiment [1] was 2.57% (active); in experiment [2], 3.93% (active); in experiment [3] it was 9.71% (active); in experiment [4] it was 67.4%; in [5], 18.6%; in [6] it was 100%. Further, the growth is 3.73% (active) in experiment [7]; 18.3% in experiment [8]; 51.7% in [9]; 46.4% in experiment [10]; 19.4% in experiment [11]; 15.7% in [12]. Moreover, the growth is -2.07% (active) in experiment [13]; 9.56% (active) in [14]; 10.5% in experiment [15]; 9.39% (active) in experiment [16]; 46.3% in experiment [17]; 24.9% in [18].
Regarding `OC1(c2ccccc2)c2ccccc2N(c2ccccc2)c2ccc(Cl)cc21` (centres undefined), the growth in [1] is -28.7% (active); in [2], -6.58% (active); in [3], -45% (active); in experiment [4], -72.3% (active); in experiment [5], -82.8% (active); in [6], -89.3% (active). Further, the growth in experiment [7] is -94.5% (active); in experiment [8], -98.1% (active); in [9], 4.35% (active); in [10], 14.8%; in [11] it was -85.1% (active); in experiment [12], -78.7% (active). Moreover, the growth in [13] was -81.5% (active); in experiment [14] it was -85.7% (active); in experiment [15] it was -88% (active); in experiment [16], -85.9% (active); in experiment [17], -90.1% (active); in [18], -87.6% (active).
Take `Cc1nc([P+](c2ccccc2)(c2ccccc2)c2ccccc2)c(N2CCCCC2)o1`: the growth is 20.3% in [1]; -13.5% (active) in experiment [2]; 20.3% in experiment [3]; 54.1% in [4]; 19.8% in [5]; 20.6% in experiment [6]. The growth in experiment [7] was 32.8%; in [8] it was 19.5%; in experiment [9], 27.9%; in experiment [10] it was 107%; in experiment [11], -0.433% (active); in experiment [12], 20%. The growth in [13] was 21.3%; in experiment [14] it was 37%; in [15], 10.9%; in [16] it was 10.9%; in experiment [17], 31.6%; in [18] it was 10.1%.
On to `COCCOC(C)C(/C=N/NC(N)=S)=N/NC(N)=S` (centres undefined), for which the growth was 53.2% in [1]; 36.2% in experiment [2]; 57.1% in [3]; 97.7% in [4]; 9.81% (active) in experiment [5]; 93.3% in [6]. In addition, the growth in [7] was 21.2%; in experiment [8] it was 13.9%; in [9], 83.3%; in experiment [10], 52.7%; in [11] it was 28.7%; in experiment [12], 90.1%. The growth in [13] is 87.4%; in experiment [14], 61.7%; in [15] it was 19.2%; in experiment [16], 6.21% (active); in experiment [17], 94.2%; in experiment [18], 92.2%.
In the case of `CC(C)NS(=O)(=O)/N=C1\NC(=O)NC1=C(Cl)Cl`, the growth was 19.7% in experiment [1]; 91.1% in experiment [2]; 96.2% in [3]; 115% in experiment [4]; 106% in [5]; 102% in experiment [6]. For the same compound, the growth was 97.1% in experiment [7]; 98.5% in experiment [8]; 97.9% in experiment [9]; 98.5% in experiment [10]; 79.7% in [11]; 104% in [12]. Also, the growth in experiment [13] is 94.3%; in experiment [14], 103%; in experiment [15], 82.7%; in experiment [16], 102%; in experiment [17] it was 110%; in [18] it was 85.4%.
Turning to `O=S(O)c1cc(Cl)cc(Cl)c1OCc1ccccc1`, the growth was 92.6% in experiment [1]; 93.1% in [2]; 97.6% in [3]; 99% in experiment [4]; 113% in experiment [5]; 102% in [6]. The growth in experiment [7] is 109%; in experiment [8] it was 107%; in experiment [9] it was 95.4%; in [10] it was 103%; in experiment [11], 102%; in experiment [12], 107%. In addition, the growth in experiment [13] was 107%; in experiment [14], 107%; in [15], 100%; in experiment [16], 96.2%; in [17] it was 102%; in experiment [18] it was 105%.
On to `CCOC(=O)c1[nH]cc2c1CCc1sc(Nc3ccccn3)nc1-2`, for which the growth in experiment [1] was 56.8%; in [2], 45%; in experiment [3], 83.1%; in [4], 109%; in [5], 72.7%; in [6] it was 100%. Further, the growth was 97.6% in experiment [7]; 82.2% in [8]; 95.6% in experiment [9]; 72.5% in experiment [10]; 55.4% in experiment [11]; 79.4% in experiment [12]. Moreover, the growth was 86.2% in [13]; 103% in experiment [14]; 57.1% in experiment [15]; 75.7% in experiment [16]; 94.6% in experiment [17]; 64.3% in experiment [18].
